Where a name gives a salt, the structure may show the parent alone. ± gives the standard deviation of the averaged measurements.
System: E. coli TESEC Mtb Alr
Experiment: growth (OD600 after 10 h); higher = more growth (less inhibition)
Details: compound 0.1 mM
Method: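 TESEC Mtb Alr E. coli, or the Alr+ wild-type control, in 384-well plates with Prestwick library compounds at 0.1 mM and 1% DMSO, across arabinose induction levels of 1E3 to 1E7 nM. Growth is read as OD600 after 10 h at 37 °C in triplicate biological replicates.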

[1] = arabinose 1000 nM, raw OD600 reference: median of DMSO wells 0.294, cell-free background 0.041
[2] = arabinose 10000 nM, raw OD600 reference: median of DMSO wells 0.264, cell-free background 0.041
[3] = arabinose 100000 nM, raw OD600 reference: median of DMSO wells 0.201, cell-free background 0.041
[4] = arabinose 1000000 nM, raw OD600 reference: median of DMSO wells 0.193, cell-free background 0.041
[5] = arabinose 10000000 nM, raw OD600 reference: median of DMSO wells 0.146, cell-free background 0.041

C=CC[C@]1(O)CC[C@H]2[C@@H]3CCC4=CC(=O)CCC4=C3C=C[C@@]21C [Altrenogest]
growth [1]: 0.16 ± 0.0073 | growth [2]: 0.167 ± 0.0079 | growth [3]: 0.144 ± 0.0049 | growth [4]: 0.0767 ± 0.0035 | growth [5]: 0.118 ± 0.005

CCC1=C[C@H]2CN3CCc4c([nH]c5ccccc45)[C@](C(=O)OC)(C2)[C@H]13 [Catharanthine]
growth [1]: 0.262 ± 0.012 | growth [2]: 0.259 ± 0.006 | growth [3]: 0.169 ± 0.013 | growth [4]: 0.101 ± 0.0015 | growth [5]: 0.144 ± 0.0052

c1ccc2c(c1)OCC(C1=NCCN1)O2 (stereo not given) [Idazoxan hydrochloride]
growth [1]: 0.281 ± 0.02 | growth [2]: 0.27 ± 0.0069 | growth [3]: 0.188 ± 0.0024 | growth [4]: 0.192 ± 0.0045 | growth [5]: 0.141 ± 0.0099

CC(C)(C)NCC(O)c1ccccc1Cl (stereo not given) [Tulobuterol]
growth [1]: 0.272 ± 0.0075 | growth [2]: 0.273 ± 0.0098 | growth [3]: 0.174 ± 0.013 | growth [4]: 0.203 ± 0.0095 | growth [5]: 0.1357 ± 0.00093

CC(=O)O[C@H]1C[C@@H]2CC[C@@H]3[C@H](CC[C@@]4(C)[C@H]3C[C@H]([N+]3(C)CCCCC3)[C@@H]4OC(C)=O)[C@@]2(C)C[C@@H]1[N+]1(C)CCCCC1 [Pancuronium bromide]
growth [1]: 0.318 ± 0.0065 | growth [2]: 0.2563 ± 0.0013 | growth [3]: 0.194 ± 0.021 | growth [4]: 0.168 ± 0.0052 | growth [5]: 0.154 ± 0.0046

CCC(=O)O[C@@](Cc1ccccc1)(c1ccccc1)[C@@H](C)CN(C)C [Levopropoxyphene napsylate]
growth [1]: 0.249 ± 0.005 | growth [2]: 0.283 ± 0.012 | growth [3]: 0.176 ± 0.014 | growth [4]: 0.1558 ± 0.001 | growth [5]: 0.15 ± 0.0048

C#C[C@]1(O)CC[C@H]2[C@@H]3CCC4=CC(=O)CCC4=C3C=C[C@@]21CC [Gestrinone]
growth [1]: 0.195 ± 0.02 | growth [2]: 0.18 ± 0.0068 | growth [3]: 0.173 ± 0.0028 | growth [4]: 0.105 ± 0.011 | growth [5]: 0.134 ± 0.0068

C[CH2][Hg][S]c1ccccc1C(=O)[O-].[Na+] [Thimerosal]
growth [1]: 0.162 ± 0.018 | growth [2]: 0.117 ± 0.01 | growth [3]: 0.0992 ± 0.0084 | growth [4]: 0.04637 ± 0.00025 | growth [5]: 0.0615 ± 0.0003

From the supplement of paper PMC9262897, “Low-cost anti-mycobacterial drug discovery using engineered E. coli” (Nature Communications, 2022)
